PubChem BioAssay (NCI)
The panel holds about 79,000 compounds, 15% with a hit somewhere; the sample as a whole holds those more often. Activity calls are given as the source filed them. Rule as the data show it: active = growth inhibition above about 70%; inactive = the rest.

Columns and labels:
[1] = NCI Yeast Anticancer Drug Screen. Data for the rad52 strain (AID 147);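 also: 0% = growth of vehicle-treated control cultures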; details: S. cerevisiae rad52 mutant growth inhibition, hits give high values
Method in brief: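 Vehicle-treated cultures served as the reference for growth inhibition of compound-exposed yeast bearing a DNA repair mutation.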

[2] = NCI Yeast Anticancer Drug Screen. Data for the wt1 strain (AID 149);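 also: 0% = growth of vehicle-treated wt1 cultures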; details: S. cerevisiae wt1 strain (SPY 50644) growth inhibition, hits give high values
Method in brief: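 The wt1 strain was treated with compounds, and growth was compared with vehicle-treated cultures to give inhibition.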

[3] = NCI Yeast Anticancer Drug Screen. Data for the rad50EPP+ strain (AID 151);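 also: 0% = growth of vehicle-treated control cultures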; details: S. cerevisiae rad50 mutant strain, hits give high values
Method in brief: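 In this screen, rad50EPP+ yeast were exposed to compounds. Growth inhibition was scored against vehicle-treated controls.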

[4] = NCI Yeast Anticancer Drug Screen. Data for the mgt1 strain (AID 153); details: S. cerevisiae mgt1 mutant growth inhibition, hits give high values
Method in brief: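 mgt1 strain exposed; growth vs vehicle control recorded as inhibition.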

[5] = NCI Yeast Anticancer Drug Screen. Data for the rad50 strain (AID 155);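 also: 0% = growth of vehicle-only cultures of the same strain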; details: S. cerevisiae rad50 strain growth inhibition, hits give high values
Method in brief: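 Cells are treated with compound, grown, and their growth is then scored against vehicle-only cultures of the same repair-deficient yeast strain.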

[6] = NCI Yeast Anticancer Drug Screen. Data for the mec2-1 strain (AID 157); details: S. cerevisiae mec2-1 strain, hits give high values
Method in brief: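 Vehicle-treated cultures served as reference for growth inhibition of compound-exposed mec2-1 yeast.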

[7] = NCI Yeast Anticancer Drug Screen. Data for the rad14 strain (AID 159);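 also: 0% = growth of vehicle-treated control cultures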; details: S. cerevisiae rad14 strain growth inhibition, hits give high values
Method in brief: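 Readout: yeast growth inhibition, referenced to vehicle-only cultures. Strain bears a defined alteration in DNA damage repair.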

[8] = NCI Yeast Anticancer Drug Screen. Data for the sgs1 mgt1 strain (AID 161);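 also: 0% = growth of cultures given vehicle only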; details: S. cerevisiae sgs1 mgt1 strain, hits give high values
Method in brief: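 Read-out: growth inhibition vs vehicle controls. Cells: mutant yeast strain deficient in DNA damage repair.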

[9] = NCI Yeast Anticancer Drug Screen. Data for the CLN2oe strain (AID 163);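 also: 0% = growth of vehicle-only control cultures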; details: S. cerevisiae CLN2oe strain, hits give high values
Method in brief: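 Inhibition relative to vehicle-treated yeast is reported. Cells: strain with genetic alteration in cell-cycle control, grown with compound.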

[10] = NCI Yeast Anticancer Drug Screen. Data for the cln2 rad14 strain (AID 165);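 also: 0% = growth equal to vehicle treated cultures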; details: S. cerevisiae cln2 rad14 strain, hits give high values
Method in brief: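 Each compound was tested on cln2 rad14 yeast. Inhibition of growth was calculated against vehicle-exposed controls.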

[11] = NCI Yeast Anticancer Drug Screen. Data for the bub3 strain (AID 167); details: S. cerevisiae bub3 mutant strain, hits give high values
Method in brief: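 Part of a panel of yeast mutants defective in DNA damage repair or cell cycle regulation. Each strain is grown with compound, and inhibition is calculated relative to solvent-treated cultures.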

[12] = NCI Yeast Anticancer Drug Screen. Data for the wt2 strain (AID 169);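 also: 0% = growth of vehicle-treated yeast cultures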; details: S. cerevisiae wt2 strain growth inhibition, hits give high values
Method in brief: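 Inhibition of yeast growth was determined after compound treatment, normalised to controls receiving only vehicle.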

[13] = NCI Yeast Anticancer Drug Screen. Data for the mlh1 strain (AID 171);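 also: 0% = growth of vehicle-treated control cultures of the same strain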; details: S. cerevisiae mlh1 strain growth inhibition, hits give high values
Method in brief: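 Vehicle-normalised growth inhibition of a repair- or checkpoint-altered yeast strain following compound treatment.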

[14] = NCI Yeast Anticancer Drug Screen. Data for the sgs1 strain (AID 173);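 also: 0% = growth of vehicle-only control cultures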; details: S. cerevisiae sgs1 mutant, hits give high values
Method in brief: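 Screen format: yeast with repair or checkpoint alterations, compound exposure, growth read relative to vehicle.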

[15] = NCI Yeast Anticancer Drug Screen. Data for the mlh1 rad18 strain (AID 175); details: S. cerevisiae mlh1 rad18 strain growth inhibition, hits give high values
Method in brief: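 Vehicle-treated cultures served as the reference for growth inhibition in a yeast strain carrying DNA damage repair alterations exposed to each compound.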

[16] = NCI Yeast Anticancer Drug Screen. Data for the rad18 strain (AID 177); details: S. cerevisiae rad18 mutant growth inhibition, hits give high values
Method in brief: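 Test articles were incubated with altered yeast defective in DNA damage repair. Results are given as inhibition of growth versus vehicle.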

[17] = at 5.0 µM (retest, dose inferred, filed as 0.5)
[18] = at 50.0 µM (retest, dose inferred, filed as 5.0)

Measured: growth inhibition

CC(C)c1ccc(NC(=S)NC(=O)c2ccccc2)cc1
active: [11]; at 11.0 µM 78% | [11]; at 33.0 µM 86% | [11]; [18] 87% | [11]; at 50.0 µM 76% | [11]; at 100.0 µM 80%
inactive: [1]; at 1.2 µM -32% | [1]; at 3.7 µM -30% | [1]; at 11.0 µM -19% | [1]; at 33.0 µM 12% | [1]; at 100.0 µM 26% | [2]; at 1.2 µM -9% | [2]; at 3.7 µM -22% | [2]; at 11.0 µM 4% | [2]; at 33.0 µM 20% | [2]; at 100.0 µM 41% | [3]; at 1.2 µM -2% | [3]; at 3.7 µM 4% | [3]; at 11.0 µM 47% | [3]; at 33.0 µM 53% | [3]; at 100.0 µM 58% | [4]; at 1.2 µM -27% | [4]; at 3.7 µM -23% | [4]; at 11.0 µM 27% | [4]; at 33.0 µM 52% | [4]; at 100.0 µM 47% | [5]; at 1.2 µM -27% | [5]; at 3.7 µM -19% | [5]; [17] 10% | [5]; at 11.0 µM 1% | [5]; at 33.0 µM 31% | [5]; [18] 31% | [5]; at 50.0 µM 52% | [5]; at 100.0 µM 39% | [6]; at 1.2 µM -35% | [6]; at 3.7 µM -19% | [6]; [17] 0% | [6]; at 11.0 µM 4% | [6]; at 33.0 µM 23% | [6]; [18] 40% | [6]; at 50.0 µM 42% | [6]; at 100.0 µM 38% | [7]; at 1.2 µM -19% | [7]; at 3.7 µM 0% | [7]; at 11.0 µM -3% | [7]; at 33.0 µM 42% | [7]; at 100.0 µM 30% | [8]; [17] 2% | [8]; [18] 69% | [8]; at 50.0 µM 66.6% | [9]; at 1.2 µM -21% | [9]; at 3.7 µM -21% | [9]; at 11.0 µM -2% | [9]; at 33.0 µM 56% | [9]; at 100.0 µM 51% | [10]; [17] 17% | [10]; [18] 64% | [10]; at 50.0 µM 40.9% | [11]; at 1.2 µM 3% | [11]; at 3.7 µM 41% | [11]; [17] 42% | [12]; at 1.2 µM -25% | [12]; at 3.7 µM -26% | [12]; at 11.0 µM -6% | [12]; at 33.0 µM 46% | [12]; at 100.0 µM 37% | [13]; at 1.2 µM -11% | [13]; at 3.7 µM 2% | [13]; at 11.0 µM 29% | [13]; at 33.0 µM 60% | [13]; at 100.0 µM 56% | [14]; at 1.2 µM -23% | [14]; at 3.7 µM -16% | [14]; at 11.0 µM 15% | [14]; at 33.0 µM 50% | [14]; at 100.0 µM 55% | [15]; [17] 5% | [15]; [18] 59% | [15]; at 50.0 µM 34% | [16]; at 1.2 µM -28% | [16]; at 3.7 µM -28% | [16]; at 11.0 µM -17% | [16]; at 33.0 µM 3% | [16]; at 100.0 µM 26%

Clc1ccc(NCNC2Nc3ccccc3N2)cc1Cl
inactive: [1]; at 1.2 µM -1% | [1]; at 3.7 µM -1% | [1]; at 11.0 µM 18% | [2]; at 1.2 µM 2% | [2]; at 3.7 µM 7% | [2]; at 11.0 µM 8% | [3]; at 1.2 µM 8% | [3]; at 3.7 µM 16% | [4]; at 1.2 µM -4% | [4]; at 3.7 µM -3% | [4]; at 11.0 µM 4% | [5]; at 1.2 µM -1% | [5]; at 3.7 µM -3% | [5]; [17] 4% | [5]; at 11.0 µM 17% | [5]; at 50.0 µM 25.6% | [6]; at 1.2 µM 0% | [6]; at 3.7 µM 5% | [6]; [17] -6% | [6]; at 11.0 µM 17% | [6]; at 50.0 µM 9.15% | [7]; at 1.2 µM 0% | [7]; at 3.7 µM 3% | [7]; at 11.0 µM 13% | [8]; [17] 18% | [8]; at 50.0 µM 8.15% | [9]; at 1.2 µM -5% | [9]; at 3.7 µM -13% | [9]; at 11.0 µM -3% | [10]; [17] 20% | [10]; at 50.0 µM -9.7% | [11]; at 1.2 µM 1% | [11]; at 3.7 µM -8% | [11]; [17] 26% | [11]; at 11.0 µM -2% | [11]; at 50.0 µM 10.2% | [12]; at 1.2 µM -4% | [12]; at 3.7 µM -1% | [12]; at 11.0 µM 9% | [13]; at 1.2 µM -2% | [13]; at 3.7 µM 0% | [13]; at 11.0 µM 13% | [14]; at 1.2 µM 1% | [14]; at 3.7 µM 5% | [14]; at 11.0 µM 34% | [15]; [17] 55% | [15]; at 50.0 µM 29.8% | [16]; at 1.2 µM 27% | [16]; at 3.7 µM 65%
active: [1]; at 33.0 µM 97% | [1]; at 100.0 µM 98% | [2]; at 33.0 µM 81% | [2]; at 100.0 µM 99% | [3]; at 11.0 µM 88% | [3]; at 33.0 µM 98% | [3]; at 100.0 µM 98% | [4]; at 33.0 µM 85% | [4]; at 100.0 µM 99% | [5]; at 33.0 µM 93% | [5]; [18] 99% | [5]; at 100.0 µM 98% | [6]; at 33.0 µM 93% | [6]; [18] 99% | [6]; at 100.0 µM 98% | [7]; at 33.0 µM 96% | [7]; at 100.0 µM 99% | [8]; [18] 99% | [9]; at 33.0 µM 89% | [9]; at 100.0 µM 98% | [10]; [18] 83% | [11]; at 33.0 µM 91% | [11]; [18] 99% | [11]; at 100.0 µM 99% | [12]; at 33.0 µM 91% | [12]; at 100.0 µM 98% | [13]; at 33.0 µM 71% | [13]; at 100.0 µM 99% | [14]; at 33.0 µM 92% | [14]; at 100.0 µM 99% | [15]; [18] 98% | [16]; at 11.0 µM 92% | [16]; at 33.0 µM 96% | [16]; at 100.0 µM 98%
